Bioassay records: PubChem BioAssay, several laboratories
Compounds with a hit are over-represented: about 4.7% of the library has one in this group of screens.
tim23-1 inh: tim23-1 yeast growth inhibition; S. cerevisiae tim23-1 growth, BacTiter-Glo luminescence, 24 h; 1.3% of 330,000 active; inhibition, % at 20 µM; AID 463212;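 active = growth inhibition of the mutant yeast at or above 50%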;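 also: temperature-sensitive mutant grown at 25 °C; plate controls were DMSO-treated mutant yeast for no effect and medium wells lacking yeast for full effect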
SKKanGAS inh: SKKanGAS growth inhibition; S. pyogenes SKKanGAS, kanamycin growth, BacTiter-Glo, 6 h; inhibition, % at 7.5 µM; 1.3% of 300,000 active; AID 1662;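 active = mean replicate score, as percent of positive control median, at least 50; inconclusive = mean below 50 but one replicate at or above 50; inactive = mean and every replicate below 50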;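 also: strain carries kanamycin resistance gene driven by streptokinase promoter and grows in 40 µg/ml kanamycin; loss of luminescence reflects streptokinase promoter inhibition or plain growth inhibition; 0% = median of DMSO wells and 100% = positive control at its reference dose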
TIM10 inh: growth inhibitors of TIM10 yeast strain. S. cerevisiae TIM10 strain growth, BacTiter-Glo luminescence, 24 h. inhibition, % at 10 µM. 1.4% of 330,000 active;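 active = inhibition of 40% or more at the single tested concentration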;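 also: wild-type TIM10 isogenic control strain grown at permissive 25 °C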
EBI2 block: EBI2 (human) antagonism; P32249; EBI2 beta-arrestin recruitment, luminescence, 7a,25-OHC stimulated; inhibition, % at 5 µM; 0.81% of 360,000 active; AID 651636; in the data active = inhibition above about 38%;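 also: enzyme fragment complementation signal reports receptor beta-arrestin coupling in cells; 0% = agonist plus DMSO wells and 100% = wells without agonist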
Target sequence (P32249 whole entry, looked up, the tested form may be a part): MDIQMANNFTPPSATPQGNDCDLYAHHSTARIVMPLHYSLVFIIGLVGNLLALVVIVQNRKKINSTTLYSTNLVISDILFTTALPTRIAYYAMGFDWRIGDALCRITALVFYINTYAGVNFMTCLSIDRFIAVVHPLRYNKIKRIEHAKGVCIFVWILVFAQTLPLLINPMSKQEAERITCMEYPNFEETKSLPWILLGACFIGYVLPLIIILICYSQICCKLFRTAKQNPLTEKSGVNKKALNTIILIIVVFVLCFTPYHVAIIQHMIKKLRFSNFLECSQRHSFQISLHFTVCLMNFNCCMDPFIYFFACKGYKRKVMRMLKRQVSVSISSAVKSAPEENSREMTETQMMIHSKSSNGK
PfHsp90 set2: inhibits growth of yeast expressing Plasmodium falciparum Hsp90. S. cerevisiae expressing PfHsp90, BacTiter-Glo ATP, 48 h; yeast lacking PDR1 and PDR3 efflux regulators. inhibition, % at 9.4 µM. AID 504621. 0.32% of 310,000 active;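 active = every replicate shows inhibition above about 80%, whatever the replicate mean, limit read from the data; inconclusive = mean inhibition reaches the set limit but some replicate falls short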;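 also: 0% = DMSO neutral controls and 100% = 20 µM radicicol positive controls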
tim10-1 inh: growth inhibitors of tim10-1 mutant yeast; S. cerevisiae tim10-1 ts strain growth, BacTiter-Glo, 24 h; inhibition, % at 20 µM; 2.2% of 330,000 active; AID 463190;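 active = inhibition of at least 40%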;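 also: mutant grown at 25 °C; 0% = DMSO wells with yeast and 100% = wells holding no yeast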
tim10-1 confirm: confirmation of tim10-1 mutant yeast growth inhibitors; shares compounds with tim10-1 inh; S. cerevisiae tim10-1 ts strain growth, BacTiter-Glo, 24 h; inhibition, % at 20 µM; 56% of 7,400 active; AID 463213;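 active = inhibition of yeast growth at or above a set limit in either of two repeat tests at 20 µM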;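 also: tim10-1 mutant grown at permissive 25 °C to find synthetic lethal compounds; 0% = DMSO yeast wells and 100% = medium wells without yeast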
TIM10 conf: TIM10 yeast growth inhibition, confirmed | shares compounds with TIM10 inh | S. cerevisiae tim10 strain growth, BacTiter-Glo luminescence, 24 h | inhibition, % at 10 µM | 63% of 4,600 active;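 active = inhibition of yeast growth at or above a set limit in either of two replicates at 10 µM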;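 also: this counterscreen used the strain with wild-type TIM10; 0% = yeast with DMSO and 100% = medium wells lacking yeast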
tim23-1 conf: confirmation of tim23-1 mutant yeast growth inhibitors | shares compounds with tim23-1 inh | S. cerevisiae tim23-1 growth, BacTiter-Glo luminescence, 24 h | inhibition, % at 20 µM | 83% of 4,400 active | AID 463218;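 active = inhibition above about 39% in either of two replicate wells at 20 µM, limit read from the data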;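 also: temperature-sensitive tim23-1 mutant grown at 25 °C; 0% = DMSO wells with yeast and 100% = medium wells without yeast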
EBI2 conf: confirmation of human EBI2 receptor antagonists; shares compounds with EBI2 block; EBI2 beta-arrestin luminescence, 7a,25-OHC antagonism; inhibition, % at 5 µM; 29% of 2,400 active; AID 651997;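 active = inhibition of at least 50%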
EBI2 agonist: EBI2 agonism counter-screen. EBI2-expressing cells, agonist mode, luminescence, 60 min; 0% vehicle, 100% 7α,25-dihydroxycholesterol control. activation, % at 5 µM. shares compounds with EBI2 block. AID 652000. 2,400 tested, under 10 active;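 active = activation of at least 50%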
bGal cs: beta-galactosidase inhibition counter-screen. shares compounds with EBI2 block. purified beta-galactosidase, luminescent Galacton Star, 15 min. inhibition, % at 5 µM. 1% of 2,400 active. AID 652176;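 active = replicate-average signal at least 3 plate SD below neutral wells, shown as high inhibition, flagging enzyme-inhibiting false positives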;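 also: 0% = DMSO wells with enzyme and 100% = wells lacking enzyme; higher means stronger loss of beta-gal luminescence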
An asterisk follows results filed as active; ? = inconclusive; / = no result shown; + = active, no number.

SMILES	tim23-1 inh	SKKanGAS inh	TIM10 inh	EBI2 block	PfHsp90 set2	tim10-1 inh	TIM10 conf	tim23-1 conf	others
CCC(=NCc1ccco1)c1c(O)n(C2CCCCC2)c(=O)[nH]c1=O	42	0	40*	-19	8	34	24	/
O=C(CCC(=O)N1CCC2(CC1)OCCO2)Nc1nnc(C2CCCCC2)s1	7	2	-2	3	6	0	/	/
CC(C)=CCc1c(O)cc2c(c1O)C(=O)CC(c1ccc(O)cc1)O2 (configuration not stated)	60*	50*	46*	31	59	54*	57*	59*	tim10-1 confirm=35*
CC(C)(C)c1ccc(O)c(N=Cc2c(O)ccc3ccccc23)c1	51*	87*	37	-5	-15	14	/	54*
Cn1cc(NC(=O)CCl)cn1	5	4	-12	-11	/	6	/	/
CN1/C(=C\C=C\C2=[N+](C)c3ccc4ccccc4c3C2(C)C)C(C)(C)c2ccccc21	85*	/	74*	/	/	77*	80*	79*	tim10-1 confirm=56*
O=Cc1cn(Cc2c(F)cccc2Cl)nc1-c1ccccc1	55*	-5	39	-16	5	39	/	40*
O=c1cccc2n1CC1CC2CN(c2ncnc3c2cnn3-c2ccc(Cl)cc2)C1 (configuration not stated)	35	-1	44*	9	-7	40	10	/
CN(C)C(=O)O/N=C(\N)COc1ccc(C(C)(C)C)cc1	59*	-15	73*	-4	13	14	81*	54*
O=[N+]([O-])c1ccc(N(CCO)CCO)c2c1no[n+]2[O-]	/	/	/	2	/	/	/	/
C1CNC2NCCNC2N1 (configuration not stated)	/	-14	/	-3	19	/	/	/
Nc1c2c(nc3sc4c(c13)CCCC4)CCCC2	49	7	48*	15	1	24	38*	/
CC1(C)C[C@H]2C=C(C=O)[C@]3(C=O)C[C@]3(C)[C@H]2C1	-56	0	50*	4	/	-5	61*	/
CCOC(=O)c1ccc(N2C(=O)CC(N3CCC(C#N)(c4ccccc4)CC3)C2=O)cc1 (configuration not stated)	42	6	42*	4	12	38	33*	/
CC(CC(C#N)(c1ccccc1)c1ccccc1)N1CCOCC1 (configuration not stated)	/	/	/	18	4	/	/	/
C=CCN1C(=O)C2(C(C(=O)OCC)=C(N)Oc3ccccc32)c2c1c1ccccc1oc2=O (configuration not stated)	37	8	29	20	-5	28	/	/
O=C(COc1ccc2ccccc2c1)N1CCN(Cc2c[nH]c3ccccc23)CC1	12	0	31	83*	20	50*	/	/	tim10-1 confirm=30;EBI2 conf=53*;EBI2 agonist=1;bGal cs=8
COc1ccc2c(c1OC)C(=O)OC2c1c(O)n(Cc2ccc(F)cc2)c(=O)[nH]c1=O (configuration not stated)	11	-6	14	4	-10	12	/	/
CCN1C[C@]2(C)CC[C@H](O)[C@]34C1[C@H](C[C@H]23)[C@@]1(O)C[C@H](OC)[C@H]2C[C@@H]4[C@@H]1C2O (some centres not stated)	-13	/	4	-8	20	5	/	/
COc1cccc(C(=O)N2CCC3(CC2)OCCO3)c1	15	-8	-10	-2	3	-29	/	/
Cc1cc(C=C2C(=O)NC(=S)NC2=O)c(C)n1C1CCCC1	55*	-9	46*	35	-10	38	45*	55*
C=CCN1C[C@@H](C)N(C(c2ccc(C(=O)N(CC)CC)cc2)c2cccc(OC)c2)C[C@@H]1C (some centres not stated)	-1	/	8	-3	-4	17	/	/
Cn1cnc(CCN)c1	3	-1	40*	-3	-18	22	23	/
CCCCCCCCn1sccc1=O	65*	/	54*	61*	+	-129	58*	-92
CC(C)c1ccc(C(c2c(O)c3ccccc3oc2=O)c2c(O)c3ccccc3oc2=O)cc1	/	/	/	-1	/	/	/	/
SMILES	tim23-1 inh	SKKanGAS inh	TIM10 inh	EBI2 block	PfHsp90 set2	tim10-1 inh	TIM10 conf	tim23-1 conf	others
C=C1C(=O)O[C@H]2[C@H]1[C@H](OC(=O)CC(=O)O[C@@H]1C[C@@H](C)[C@@H]3C=CC(=O)[C@@]3(C)[C@H]3OC(=O)C(=C)[C@H]13)C[C@@H](C)[C@H]1C=CC(=O)[C@]12C	10	1	4	-1	-4	-3	/	/
C[C@H](N)CN1CCc2ccc(Br)cc21	13	17	2	-8	-8	9	/	/
CC(C)CN1CCN(Cc2ccc(F)cc2Cl)CC1CCO (configuration not stated)	1	-7	8	9	15	-7	/	/
COc1cc(/C=C/[N+](=O)[O-])ccc1OC(=O)c1cccnc1	85*	7	34	-11	109*	-63	/	-25
CC1(C)C(C(=O)N2CCN(c3ccc(Cl)cc3)CC2)C1(C)C	24	2	11	6	2	21	/	/
COC(=O)C1=C(c2ccc(OCc3ccccc3)cc2)C[C@@H]2CC[C@H]1N2C(=O)NCc1cccc(OC)c1	19	/	0	57*	5	14	/	/	EBI2 conf=54*;EBI2 agonist=-1;bGal cs=6
O=c1[nH]c(O)c(/C=C2/C=CC(c3cc(Cl)ccc3Cl)=N2)c(=O)[nH]1	54*	-8	52*	-4	-11	32	52*	59*
CC1=C2C(=O)C3C(CC=C4CC(O)CCC43C)C2CCC12OC1CC(C)CNC1C2C (configuration not stated)	16	1	-39	-5	-10	-25	/	/
CNc1ccc2oc(C[C@H]3O[C@@]4(CC[C@H]3C)O[C@H]([C@H](C)C(=O)c3ccc[nH]3)[C@H](C)C[C@H]4C)nc2c1C(=O)O	54*	107*	-20	20	111*	56*	/	37	tim10-1 confirm=29
c1ccc(Cn2ccnc2)cc1	-11	0	5	3	7	-9	/	/
